In PubChem BioAssay AID430 (Sanford-Burnham Center for Chemical Genomics, 2006) one finds cytotoxicity data, which are given here for 64 molecules.

Screen size: about 63,000 compounds; about 1,100 (1.7%) were called active. The entries come from a sample that favours actives as a whole. Entries with a potency or affinity are not part of this list. A number with no mark means an inactive call. Rule as the data show it: active = cytotoxicity above about 50%; inactive = the rest.

The experiment can be described thus: HPDE-C7 pancreatic duct cell viability loss – fluorescence, HTS (AID 430).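 Also: cells exposed to compound for 48 hours before viability readout; 0% = vehicle and 100% = reference cytotoxic drug.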 To be noted: HPDE-C7 pancreatic duct cells viability, at 10 µM, active compounds read high.
`NC(=O)c1cc2ccc(O)cc2oc1=Nc1ccccc1`: the cytotoxicity is 5.3%. On to `CCOC(=O)c1c(C)[nH]c(C(=O)Cn2c(=O)c3c(ncn3CC)n(Cc3ccccc3)c2=O)c1C`, for which the cytotoxicity was 4.9%. Regarding `COc1ccc(C2CC(c3ccccc3)Nc3nc(NC(=O)c4ccco4)nn32)cc1` (centres undefined), the cytotoxicity was -5.5%. For the molecule `CN(C)C=C1C(=O)c2ccccc2C1=O`, the cytotoxicity was 29.6%. Consider `N#Cc1cc2sc3nnc(-c4ccncc4)n3c2cc1C#N`, for which the cytotoxicity was -14.9%. `Cc1cc(=O)[nH]c(SCc2nc3ccccc3s2)n1`: the cytotoxicity is 57% (active). For `c1ccc(-c2nn3c(Cn4nnc5ccccc54)nnc3s2)nc1` the value was -48.7%; for `O=C(O)c1ccccc1-c1ccccc1C(=O)NCc1ccco1`, 0.7%. For the molecule `CN1CCN(CCC(=O)N2c3ccccc3Sc3ccc(Cl)cc32)CC1`, the cytotoxicity was 17.5%. As for `O=C1NC(c2ccc3c(c2)OCO3)Nc2ccccc21` (centres undefined), the cytotoxicity was 10.6%. Consider `CC1(C)Cc2c(c(N3CCOCC3)nc3snc(Br)c23)CO1`, for which the cytotoxicity is 5.4%. Consider `COC(=O)c1ccccc1NC(=O)c1ccc(COc2ccccc2)o1`, for which the cytotoxicity is -7.8%. As to `COc1ccc(CN(C(=O)CSc2nnc(-c3ccccc3F)o2)c2ccc(F)cc2)cc1`, the cytotoxicity was 6.6%. On to `O=C(Nc1cc(C(F)(F)F)ccc1N1CCOCC1)c1cccnc1`, for which the cytotoxicity is 4.3%. In the case of `Cc1cccc2cc(CN(Cc3ccco3)C(=O)c3cccs3)c(=O)[nH]c12`, the cytotoxicity was -11.9%. As for `CCOc1ccc2[nH]c(=O)c(CN(Cc3ccccc3)C(=O)N3CCCC3)cc2c1`, the cytotoxicity is -4.5%. As for `O=C(Nc1ccccc1C(F)(F)F)N1CCN(c2ccc3nnc(-c4ccc(F)cc4)n3n2)CC1`, the cytotoxicity is 13.1%.

With `CCOC(=O)c1cccc(NC(=O)CSc2nnc(-c3cccnc3)n2CC)c1`, the cytotoxicity is -5.8%.

Take `COc1ccc(/C=N/n2cnnc2SCCO)cc1OC`: the cytotoxicity was -14.1%. Turning to `CCCn1c(NC(=O)C2CCN(S(=O)(=O)c3cccs3)CC2)nc2ccccc21`, the cytotoxicity is 8%. For `Cc1c(-c2nc(N)nc(Nc3ccccc3)n2)oc2ccccc12` the value was 52.8% (active); for `O=C(NCC(F)(F)F)Nc1nnc(C(F)(F)F)s1`, 12.3%; for `CCCC(=O)Nc1cccc2c1CCCC2`, 2.9%.

For the molecule `CCn1ncc(C2=NOC(C(=O)NCc3ccccc3)C2)c1C` (centres undefined), the cytotoxicity was 54.7% (active). With `COc1ccc(S(=O)(=O)N2CCOCC2)c(Cl)c1Cl`, the cytotoxicity was -17.3%.

With `Cc1ccc(CNC(=O)CN2CCN(Cc3ccc(C)cc3)C2=O)cc1`, the cytotoxicity was -20.9%. On to `COc1cc2c(=O)n(Cc3ccccc3)c(=O)n(CC(=O)C(C)(C)C)c2cc1OC`, for which the cytotoxicity is -17.8%. Regarding `Oc1ccc(Nc2nc(N3CCCC3)c3ccccc3n2)cc1`, the cytotoxicity is 73.1% (active). Next, `O=C1CC(c2ccco2)CC(O)=C1C=NCCN1CCNCC1` (centres undefined): -17.7%; `CCOc1ccc(CCNC(=O)CCN2C(=O)COc3ccccc32)cc1OCC`: -19.6%; `CCn1c(SCC(=O)Nc2ccc3c(c2)OCO3)nc2c1c(=O)n(C)c(=O)n2C`: -19.3%.

In the case of `Cc1ccccc1NC(=O)c1c(F)c(F)c(F)c(F)c1F`, the cytotoxicity was -10.5%. Turning to `Cc1nc(Nc2ccc(F)cc2)[nH]c(=O)c1CCC(C)C`, the cytotoxicity was 62.1% (active).

For `Cc1ccc(S(=O)(=O)C(C#N)c2nc3ccccc3nc2N2CCCC2)cc1` (centres undefined), the cytotoxicity is 23.3%. Regarding `CCOC(=O)C(Cc1c[nH]c2ccccc12)NC(=O)CNC(C)=O` (centres undefined), the cytotoxicity is 2.5%. With `O=C(NC1CCCc2ccccc21)C1CCN(S(=O)(=O)c2cccc3nonc23)CC1` (centres undefined), the cytotoxicity is -29.1%. For `CCOC(=O)C1=C(N)n2c(s/c(=C\c3cccnc3)c2=O)=C(C(=O)OC)C1c1cccnc1` (centres undefined) the value was 10.6%; for `COc1ccc2c(c1)OC(O)(C(F)(F)F)CC2=O` (centres undefined), -3.3%.

For `C=CCn1c(SCC(=O)Nc2cccc(C(=O)OC)c2)nnc1C(C)NC(=O)c1cccs1` (centres undefined), the cytotoxicity is -5%. On to `O=C(C1CC1)N1CCc2cc(Br)cc(S(=O)(=O)NCCN3CCOCC3)c21`, for which the cytotoxicity is -14.7%. Next, `CCOc1ccccc1NC(=O)Cn1nnc(C(=O)NCc2ccco2)c1N`: 63% (active); `O=C(Nc1ccc(N2CCOCC2)cc1)c1ccc2nc(-c3ccco3)c(-c3ccco3)nc2c1`: -9.4%. Next, `COc1ccccc1-c1cc(C(=O)NCc2ccccc2)no1`: 17.1%. `Cc1cccn2c(=O)c3cc(C(=O)N4c5ccccc5CC4C)n(C)c3nc12` (centres undefined): the cytotoxicity is 87.3% (active). In the case of `Cc1ccc2c(C)nc(Nc3nc(CSc4nnnn4-c4ccccc4)cc(=O)[nH]3)nc2c1`, the cytotoxicity was 51% (active). In the case of `COc1ccc(S(=O)(=O)N(C)CC(=O)N2CCCCCC2)cc1OC`, the cytotoxicity is -2.9%.

On to `CC(=O)N1CCN=C1SCc1ccc(Br)cc1`, for which the cytotoxicity is 1.6%. For `COc1cc(C(=S)N2CCCC2)cc(Cl)c1O`, the cytotoxicity is -4%.

On to `CCN(CC)c1ccc2c(c1)OC(N)=C(C#N)C2c1cccnc1` (centres undefined), for which the cytotoxicity was 64.4% (active).

For the molecule `c1csc(-c2ccc3ccccc3n2)c1`, the cytotoxicity is 9.1%. As to `O=C(CCCOc1ccc(Cl)cc1Cl)N1CCN(c2ccccn2)CC1`, the cytotoxicity is 3.1%. For `CCCn1c(=O)c(C(=O)Nc2nnc(CC)s2)c(O)c2ccccc21` the value was 51.2% (active). In the case of `COc1ccc(NC(C)=O)cc1NC(=O)CN1CCN(CC(=O)Nc2ccc(Cl)cc2)CC1`, the cytotoxicity was -12.5%. Consider `COC(=O)c1[nH]c2cc(OC)c(OC)cc2c1NC(=O)c1cccc(OC)c1`, for which the cytotoxicity was -10.5%. Turning to `CCCCS(=O)(=O)/C=C\C1C2C=CC(C2)C1S(=O)(=O)CCCC` (centres undefined), the cytotoxicity is -10.1%. In the case of `CCOC(=O)N1CCN(C(=O)C(CC(C)C)NC(=O)C2CCCCC2)CC1` (centres undefined), the cytotoxicity was -6.8%. Consider `COc1ccc(NS(=O)(=O)c2ccc3oc4ccccc4c3c2)cn1`, for which the cytotoxicity was 25.3%.

On to `Cc1cccc(OCCc2nnc(N)s2)c1C`, for which the cytotoxicity was -15.8%. With `COc1cc(-c2nc3cnccn3c2Nc2ccccc2)ccc1O`, the cytotoxicity is 22.1%.

Turning to `OC1CCCN(Cc2ccc3c(c2)Cc2ccccc2-3)C1` (centres undefined), the cytotoxicity is -0.6%. For the molecule `CSc1nc2nc(C)cc(-c3ccccc3)n2n1`, the cytotoxicity was -10.4%. Take `O=C(Cn1cnc2c(nnn2Cc2ccccc2F)c1=O)OCc1ccccc1`: the cytotoxicity was -18.4%. For `COc1ccccc1OCCCCNCCO`, the cytotoxicity was -0.7%. In the case of `CCCCCCOC(=O)C(C#N)c1nc2ccccc2nc1N1CCN(C)CC1` (centres undefined), the cytotoxicity is 64.2% (active).
